Screening results (PubChem)
This is a sample that favours compounds with a hit; in the whole collection about 2.8% have one here.
PI5P4K alpha inh – blocks human PI5P4K alpha kinase activity; PI5P4Kalpha enzyme, ADP-Glo luminescence, 60 min; active compounds read low; AID 652105; P48426; 1.2% of 330,000 active; max response, %; active = max response of -50% or lower; inconclusive = between -30% and -50%; inactive = -30% or higher; also: value at the top dose of about 77 µM; % is scaled to controls: 0 for no effect and ±100 for the full control effect
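ADP-Glo luminescence end-point read after a 60 min room-temperature kinase reaction of PI5P4Kalpha plus substrate, initiated with ATP at 5 microM final. Buffer: 0.038 M HEPES pH 7.4, EGTA, 0.1% CHAPS, 5% DMSO.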
Pol iota inh – DNA polymerase iota (human) inhibition; AID 588590; Pol iota fluorescent replication assay, 10 min; Potency, µM (highest dose often 115 µM), for inactives: at the highest dose activity, negative = inhibition, hits mostly inhibitors; Q9UNA4; 1% of 390,000 active; also: potency is read from the fitted curve at half-maximal effect
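Pol iota at 10 nM preincubated 15 min with compounds at room temperature; reaction started with fluorescent substrate, 50 nM final. Fluorescence read kinetically at 0 and 10 min; buffer-only wells as negative control.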
Pol kappa inh-1 – DNA polymerase kappa (human) inhibition | Q9UBT6 | purified Pol kappa, fluorescent DNA synthesis assay, 10 min | Potency, µM (series often up to 107 µM), for the others: at the top dose activity, negative = inhibition, actives largely listed as inhibitors | 0.53% of 400,000 active; also: potency is read from the fitted curve at half-maximal effect; % is scaled to controls: 0 for no effect and ±100 for the full control effect
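Pol kappa 10 nM + cpd, 15 min RT; start w/ substrate 50 nM final; fluorescence kinetic read, 0 and 10 min. Neg ctrl: buffer, no enzyme.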
POLB inh – DNA polymerase beta (human) inhibition; Pol beta primer extension/strand displacement, fluorescence kinetic; P06746; Potency, µM (highest dose often 114 µM), for the others: at the top dose activity change, negative = inhibition, hits mostly inhibitors; AID 485314; 1.3% of 340,000 active; also: potency is read from the fitted curve at half-maximal effect; % is scaled to controls: 0 for no effect and ±100 for the full control effect
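Human Pol beta at 10 nM; strand-displacement substrate 50 nM final. Compound exposure 15 min at room temperature before start, reaction 10 min at room temperature.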
Pol eta inh-1 – inhibitors of human DNA polymerase eta; Q9Y253; recombinant Pol eta, fluorescent DNA replication assay; Potency, µM (doses to about 114 µM), for inactives: at the top dose activity change, negative = inhibition, most hits filed as inhibitors; 1.2% of 390,000 active; AID 588591; also: potency is read from the fitted curve at half-maximal effect; % is scaled to controls: 0 for no effect and ±100 for the full control effect
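Pol eta (10 nM) was preincubated with compounds for 15 min at room temperature, after which fluorescent replication substrate (50 nM final) was added to start the reaction. Fluorescence was read kinetically at 0 and 10 min.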
WRN inhibitor – inhibitors of human WRN helicase; Potency, µM (top dose mostly 114 µM), for the others: top-dose activity change, negative = inhibition, most hits filed as inhibitors; 0.46% of 360,000 active; WRN helicase unwinding, fluorescent forked duplex, kinetic; Q14191; also: potency is read from the fitted curve at half-maximal effect; % is scaled to controls: 0 for no effect and ±100 for the full control effect; nearly all actives have a fitted effect of over 55% in size
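Screening of the MLSMR collection measured strand separation of a quenched forked DNA duplex (100 nM) by 20 nM WRN with 2 mM ATP, all final. Compounds were preincubated with enzyme 15 min at room temperature.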
GALK inh confirm – confirmation of human galactokinase (GALK) inhibitors; 70% of 150 active; shares compounds with Pol eta inh-1; AID 2015; purified GALK, Kinase-Glo ATP depletion luminescence; Potency, µM (series often up to 115 µM), without a hit: at the highest dose activity, negative = inhibition, most hits filed as inhibitors
Redox cycling – generates H2O2 by redox cycling, flagging GALK artifacts; Phenol red-HRP H2O2 redox cycling, absorbance 600 nm; shares compounds with Pol eta inh-1; Potency, µM (top dose mostly 115 µM), without a hit: at the highest dose activity change, negative = H2O2 signal, actives largely listed as inhibitors; 40% of 150 active
HEK293 viability – HEK-293 cytotoxicity, GALK inhibitor secondary; shares compounds with Pol eta inh-1; HEK-293 viability, ATP luminescence (CellTiter-Glo), 24/48 h; Potency, µM (top dose mostly 46.1 µM), without a hit: at the top dose activity change, negative = cytotoxicity, hits mostly inhibitors; 10% of 170 active; AID 2547; also: potency is read from the fitted curve at half-maximal effect; % is scaled to controls: 0 for no effect and ±100 for the full control effect
Pol kappa inh-2 – Pol kappa (human) inhibition, cherry-pick confirmation; shares compounds with Pol eta inh-1; purified Pol-kappa, fluorescent strand-displacement substrate; Potency, µM, actives largely listed as inhibitors; 76% of 920 active; also: potency is read from the fitted curve at half-maximal effect
Pol eta inh-2 – confirmation of human DNA polymerase eta inhibitors. shares compounds with Pol eta inh-1. Pol eta primer extension, TAMRA/BHQ fluorescence, 10 min. Potency, µM, actives largely listed as inhibitors. 64% of 2,600 active. AID 720502; also: potency is read from the fitted curve at half-maximal effect
The depositor's hits bear a star; ? = inconclusive; / = not tested or not shown; [ ] = remark or other dose. Unless noted, calls follow the shape of the dose curve; as a rule, active = well fitted curve in the direction sought with a large enough effect; inconclusive = small, poorly fitted or top-dose-only effect, or another doubt; inactive = no such curve, though single readings can be large; an effect the other way counts as inactive or inconclusive.

SMILES | PI5P4K alpha inh | Pol iota inh | Pol kappa inh-1 | POLB inh | Pol eta inh-1 | WRN inhibitor | Pol eta inh-2 | others
CC1=NOC(=O)/C1=C\c1ccc(-c2ccc(Br)cc2C(=O)O)o1 | -22 | ? | 79µM* | 13µM* | 40µM* | 50µM* | / | Pol kappa inh-2=34*
CC(C)(C)OC(=O)NCCCCC1=CC2=CC(=O)C(C)(O)C(=O)C2=CO1 (stereo unspecified) | -80* | 50µM* | 79µM* | / | 20µM* | ? | 60*
O=c1c2ccccc2nc2sc(Nc3ccc4c(c3)CCC4)nn12 | / | / | / | / | / | / | / | Pol kappa inh-2=38*
CC(=O)N1CCc2cc(S(=O)(=O)NCCC(=O)NC3CCCc4ccccc43)ccc21 (stereo unspecified) | 1 | 7% | -24% | -2% | -8% | -3% | /
O=C(CCN1C(=O)/C(=C\c2cccs2)SC1=S)Nc1ccc(C(=O)O)cc1 | -6 | ? | ? | 88% | 56µM* | 1%[11.6 µM] | ?
O=C1ON=C(c2ccccc2)/C1=C/c1ccc(O)c(O)c1 | -59* | ? | 12% | -17% | 22µM* | ? | 60* | GALK inh confirm=?;Redox cycling=-16%;HEK293 viability=-3%
Cc1ccc(-c2cc3ncc(C#N)c(N)n3n2)cc1 | -10 | 45% | 0% | 1% | 6% | 0% | /
O=S(=O)(NC1=NCCCCC1)c1cc(F)ccc1F | 0 | 67% | -13% | / | -17% | 1% | /
C#CC1(O)CCC2C3CCc4cc(O)cc(C)c4C3CCC21C (stereo unspecified) | 0 | 2% | 0% | / | -20% | -24% | /
CCOC(=O)C(=O)Nc1nc(-c2ccc3c(c2)CCN3C(=O)C2CC2)c(C)s1 | 4 | -11% | -3% | -6% | 14µM* | 1% | ?
N#C/C(=C(/O)COc1ccc(Cl)cc1)c1nc2ccccc2s1 | -3 | 16% | -6% | -20% | 5% | -2%[57.1 µM] | / | GALK inh confirm=?;Redox cycling=1%;HEK293 viability=-12%
CC(C)C1Nc2ccc(C(=O)O)cc2C2C=CCC21 (stereo unspecified) | ? | ? | ? | 13µM* | 20µM* | 50µM* | 27*
COCC(C)n1c(C)cc(C(=O)CSc2nnc(-c3ccco3)o2)c1C (stereo unspecified) | -2 | 41% | -14% | / | -19% | 0% | /
Cc1ccnc(NS(=O)(=O)c2ccc(NC(=O)c3ccc(N4C(=O)CCC4=O)cc3)cc2)n1 | -64* | ? | ? | ? | 8.9µM* | ? | 67*
Cc1ccnc(NC(=O)COC(=O)c2ccc(F)cc2F)n1 | -10 | ? | -44% | 1% | 45µM* | -21% | ?
O=[N+]([O-])c1ccc(C=NNc2ccc(S(=O)(=O)O)cc2)cc1 | -29 | ? | -9% | / | 22µM* | 3%[11.6 µM] | 48*
O=C(O)CCn1cc(/C=C2\SC(=S)NC2=O)c(-c2ccccc2)n1 | ? | 32% | -15% | 17% | -10% | -11% | /
Cc1cccc(CNc2ncnc3ccc(-c4ccoc4)cc23)c1 | / | -10% | 4% | / | -11% | / | / | GALK inh confirm=?;Redox cycling=-4%;HEK293 viability=3%
CN1CCc2c(cc(O)c(O)c2Cl)C(c2cccc(Cl)c2)C1 (stereo unspecified) | / | ? | / | 2%[57.1 µM] | -2%[57.1 µM] | / | /
O=C(Nc1nnc(CCc2ccccc2)s1)c1ccccc1F | -25 | 140% | -5% | ? | ? | -13% | /
O=C(CN1C(=O)S/C(=C\c2cccs2)C1=O)Nc1ccc(C(=O)O)c(O)c1 | ? | -10% | -1% | -19% | ? | -5% | /
O=C(c1cccnc1)N1C2C=CC(C2)C1(C(F)(F)F)C(F)(F)F (stereo unspecified) | -9 | ? | -7% | 40µM* | 14µM* | ? | ?
O=C(Nc1cc([N+](=O)[O-])ccc1O)c1ccc2c(c1)C(=O)N(Cc1ccco1)C2=O | ? | 40µM* | 50µM* | 26% | 32µM* | ? | ?
Cc1oc2ncn(CC(C)C)c(=O)c2c1C(=O)Nc1cc(F)ccc1F | / | -4% | -8% | -6% | -11% | / | /
Cc1ccc(OCC(=O)NCCCNC(=O)c2ccncc2)cc1C | 1 | 23% | -12% | 40% | -5% | -4%[57.1 µM] | /
CC1=C2C(CCS2(=O)=O)CC2(C1)C(=O)OC(C)(C)OC2=O (stereo unspecified) | -13 | ? | ? | ? | 79µM* | -27% | ?
COc1cc(/C=C2\C(C)=C(C#N)c3nc(N)c(C#N)c(C)c32)ccc1OCC(=O)O | -14 | -25% | -35% | 2% | 22µM* | -15% | 38*
CCN(CCCCN1C(=O)c2ccccc2C1=O)c1ccc2c(c1)C(=O)N(C)C2=O | / | 16µM* | ? | -20% | 50µM* | ? | ?
Cc1c(C(=O)Nc2nc(-c3ccc(F)cc3)ns2)oc2ccc(Br)cc12 | / | -3% | 5% | 42% | 0% | / | /
CCC(=O)Nc1ccc2nc(SCCOc3ccc(C)cc3)sc2c1 | / | 4% | -3% | -21% | -3% | / | /
